# From PubChem
# Shown are actives, neighbours in structure and some others; about 2% of the full set was active somewhere.
# H9c2 TAG inh – reduces triacylglycerol accumulation in H9c2 cells; 230,000 tested, 0.66% active; inhibition, % at 12.5 µM; Nile Red lipid (TAG) fluorescence; cells loaded with 200 µM oleic acid;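 active = pattern-corrected inhibition of lipid staining of at least 50% with the nuclear-stain viability signal not falling by more than 50%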;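 note: 0% = DMSO wells and 100% = triacsin C control wells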
# CHT PAM – allosteric activators of human choline transporter CHT; Q9GZV3; CHT-expressing cells, membrane potential dye, choline EC20; hits give high values; LV-AA mutant CHT in HEK293 cells; B-score at 10 µM; 310,000 tested, 0.49% active; AID 488977;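 active = initial fluorescence not abnormally high and integrated response B-score, plate-corrected, over 3 SD above library mean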
# Target sequence (Q9GZV3 whole entry, looked up): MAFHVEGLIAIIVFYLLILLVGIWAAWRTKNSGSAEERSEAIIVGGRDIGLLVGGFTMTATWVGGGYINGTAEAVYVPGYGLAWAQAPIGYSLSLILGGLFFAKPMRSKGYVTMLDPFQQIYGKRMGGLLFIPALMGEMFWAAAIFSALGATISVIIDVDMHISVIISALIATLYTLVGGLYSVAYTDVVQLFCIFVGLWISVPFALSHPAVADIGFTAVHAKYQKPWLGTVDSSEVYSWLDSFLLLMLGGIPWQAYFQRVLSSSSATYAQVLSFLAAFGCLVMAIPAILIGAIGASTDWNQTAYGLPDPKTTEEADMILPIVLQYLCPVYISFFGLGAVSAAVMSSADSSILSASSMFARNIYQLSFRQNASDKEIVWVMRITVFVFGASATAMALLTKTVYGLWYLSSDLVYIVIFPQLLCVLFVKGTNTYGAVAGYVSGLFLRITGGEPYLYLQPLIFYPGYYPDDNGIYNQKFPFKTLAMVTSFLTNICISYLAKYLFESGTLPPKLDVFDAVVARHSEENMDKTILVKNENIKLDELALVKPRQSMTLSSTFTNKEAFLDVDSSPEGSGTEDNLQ
# Kir21 inh – inhibitors of mouse Kir2.1 inward-rectifier potassium channel; B-score at 10 µM; 310,000 tested, 0.85% active; HEK293-Kir2.1, FluxOR thallium flux fluorescence; hits give low values; P35561;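 active = fluorescence ratio B-score at or below minus 3 SD of library scores, with starting-brightness B-score within 2 SD, cut at about -4.2 in these data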;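 note: channel flux triggered by added potassium and thallium sulfate stimulus; B-score of peak minus minimum fluorescence over baseline after thallium stimulus; more negative B-score means stronger Kir2.1 block with less thallium influx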
# CHT block – human CHT choline transport inhibition | 310,000 tested, 0.86% active | Q9GZV3 | CHT-expressing cells, membrane potential dye, choline response; hits give low values | B-score at 10 µM | AID 488975;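 active = B-score over 3 SD under the library average, and starting fluorescence ratio not unusually high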;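 note: choline stimulus applied at its EC90 after an EC20 pre-addition; B-score computed on integrated fluorescence ratio after choline addition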
# An asterisk follows results filed as active; i = inactive; . = no result shown.
SMILES,H9c2 TAG inh,CHT PAM,Kir21 inh,CHT block
Cc1nnc(C)c2c(C)n(C(c3ccccc3)c3ccccc3)c(C)c12,.,i,-4.5*,i
Cc1ccc(C(C)C)c(OCC(O)CN(C)Cc2ccccc2)c1 (stereo unspecified),.,i,-9.7*,i
O=S(=O)(c1ccc(Cl)cc1)N1CCN(Cc2ccc(O)c3ncccc23)CC1,53*,i,-0.66,i
Cn1nnnc1NCc1ccccc1F,.,i,-2.1,i
CC(=NNc1nc2ccccc2s1)c1ncccn1,63*,.,.,.
O=S(=O)(NCCCc1ccccc1)c1ccc(Cl)cc1,.,i,-4.8*,i
CCOc1ccc(CCNC(=O)CSCc2ccc(C)cc2)cc1OCC,35,i,-6*,i
Cc1c(C)n(Cc2ccccc2)c2ncnc(Cl)c12,.,i,0.02,i
CC1CCN(CCCOc2ccc(OCc3ccccc3)cc2)CC1,14,i,-7.2*,i
COc1ccccc1C(=O)Nc1ccc(C(=O)O)cc1,11,i,4.5,i
COc1ccc(Nc2c(-c3ccc(OC)cc3)nc3cnccn23)cc1,-7,i,-1.1,i
Oc1ccc(Br)cc1/C=N/n1c(-c2ccccc2)n[nH]c1=S,-5,i,1.2,i
COc1ccc(NC2CCCN(C(=O)CCc3cccc(Cl)c3)C2)cc1 (stereo unspecified),.,i,-4.2*,i
O=C(NCC1CCCO1)c1nn2c(C(F)(F)F)cc(-c3cc(Br)cs3)nc2c1Br (stereo unspecified),.,i,0.16,i
CCOc1ccc(Cl)cc1CNCCCSc1nc(C)cc(C)n1,.,i,-6.6*,i
CCCN(CCC)C(=O)Cc1coc2ccc3ccccc3c12,-5,i,-4.5*,i
CCCS(=O)(=O)N1CCN(Cc2ccc3c(c2)c2ccccc2n3CC)CC1,.,i,-5.9*,i
O=C(CSc1nccn1-c1ccc(Cl)cc1)NCc1ccc2c(c1)OCO2,-14,i,-4.5*,i
O=c1oc2ccccc2c2c1ncn2CCN1CCOCC1,.,i,0.42,i
c1ccc(CSc2nnc(-c3cccs3)n2Cc2ccco2)cc1,.,i,-7.7*,i
C[C@H](O)[C@@H]1C(=O)N2CCc3c([nH]c4ccccc34)[C@@H]2C[C@@H]1N(C)C(=O)NC1CCCCC1,18,.,.,.
COc1ccc(CCNC(=O)C2CCN(C(=O)NC3CCCCC3)CC2)cc1,-5,i,1.6,i
CC(C)OC(=O)N(C)C[C@@H]1OCc2cnnn2CCCC(=O)N([C@H](C)CO)C[C@H]1C,-10,.,.,.
O=C(COc1ccc(Br)cc1)NCCN1CCCC1,.,i,-0.38,i
N#C/C(=C\c1ccccc1)C(=O)N(c1ccccn1)C1CCCCC1,.,i,-11*,i
SMILES,H9c2 TAG inh,CHT PAM,Kir21 inh,CHT block
CCCn1c(=N)c(C(=O)NC2CCCC2)cc2c(=O)n3cccc(C)c3nc21,43,i,0.75,i
COc1ccc(CC(=O)Nc2ccccc2N2CCCC2)cc1OC,-21,i,-4.5*,i
O=S(=O)(c1ccc(F)c(F)c1)N1CCCCCCC1,-4,.,.,.
CCOc1ccc(NC(=O)CN(C)C(=O)CCCc2c[nH]c3ccccc23)cc1OCC,-56,i,0.24,i
C=CC[n+]1c(/C=C/c2ccc(OC(C)=O)c(OC)c2)ccc2ccccc21,.,7.4*,-0.06,i
O=C1CSC(c2cccc(O)c2)N1Cc1ccccc1 (stereo unspecified),.,i,-3.7,i
CCOc1ccc(N(CC(=O)Nc2ccccc2C)S(=O)(=O)c2c(C)noc2C)cc1,70*,i,-0.01,i
Cc1cccc(NC(=O)N2CCC(C(=O)c3ccc(F)cc3)CC2)c1,.,i,0.69,i
O=[N+]([O-])c1ccc(O)c2ncccc12,9,i,-0.09,i
C/C=C/c1ccc(OCCOCCNCc2ccccc2)c(OC)c1,.,i,-6.2*,i
CC(CCc1ccccc1)NC(=O)CNc1cccc([N+](=O)[O-])c1 (stereo unspecified),.,i,-4.7*,i
O=C1CN(C(=O)COc2ccc(Cl)c(Cl)c2)c2ccccc2N1,7,.,.,.
CCOc1ccc(Nc2cc(C)c3ccccc3n2)cc1,.,i,-0.11,i
CC(NC(=O)CCl)c1ccccc1Br (stereo unspecified),23,i,-0.05,i
Cc1ccc(C(C)C)c(OCCCN(C)Cc2ccccc2)c1,0,i,-11*,i
CC1(C)NC(=O)N(CC(=O)OCC(=O)Nc2c(Br)cc([N+](=O)[O-])cc2Br)C1=O,7,.,.,.
COc1ccc(S(=O)(=O)Nc2cccc3c2O[C@H](CN(C)CC2CCCCC2)[C@@H](C)CN([C@H](C)CO)C3=O)cc1,-8,.,.,.
CCc1nc2ccc(C(=O)Nc3cccc(OCC(=O)N(C)C)c3)cn2c1N(C)Cc1ccc(N(C)C)cc1,6,.,.,.
COc1ccc(C)cc1C1=Nc2ccccc2C1(C)C,.,i,-5*,i
O=C(Oc1ccc(C(=S)N2CCOCC2)cc1Br)c1ccccc1F,.,i,-6.3*,i
O=S(=O)(Nc1cccnc1)c1ccc(Br)c2ccccc12,3,i,-0.83,i
Brc1ccc(CSc2nnc(-c3cccnc3)o2)cc1,14,i,-0.28,-6.3*
CN(C)CCCN1c2ccccc2CCc2ccc(Cl)cc21,35,i,-6.2*,i
CN(CC(=O)Nc1c(Cl)cccc1Cl)C(=O)c1sccc1-c1ccccc1,-3,i,-0.94,i
CCn1c(SC/C=C/c2ccccc2)nnc1-c1cccs1,.,i,-7.8*,i
SMILES,H9c2 TAG inh,CHT PAM,Kir21 inh,CHT block
CC(c1nnnn1C(C)(C)C)N(Cc1cccnc1)Cc1ccccc1Cl (stereo unspecified),-16,i,-4.3*,i
O=C1C=CC(=O)N1CCNc1ncc(C(F)(F)F)cc1Cl,11,.,-5.7*,.
CC(=O)c1ccc(NC(=O)CCCN2C(=O)C(c3ccccc3)Oc3cccnc32)cc1 (stereo unspecified),.,i,-4.2*,i
COc1ccc(CN2CCC(C(=O)c3ccc(Cl)cc3)CC2)cc1,.,i,-9.8*,i
CCN(c1ccc(OC)cc1)S(=O)(=O)c1csc(C(=O)N2CCCC2)c1,.,i,-0.65,i
CC1=CC(=O)N(c2ccc(C)cc2)C1c1ccc(Cl)cc1 (stereo unspecified),.,i,-4.5*,i
CC(C)n1cc(NC(=O)c2cc(-c3ccccc3)on2)cn1,50*,i,0.62,i
CCC(C)(C)c1ccc(OCCCC[n+]2cccc(C)c2C)c(C(C)(C)CC)c1,96,i,-9.5*,i
Cc1[nH]n(-c2ncc(-c3ccccc3)s2)c(=O)c1C(c1ccc(Br)cc1)C(C#N)C#N (stereo unspecified),.,i,-5.6*,i
